Values joined by “and” are separate entries in the source; they are usually repeats but may differ in a detail not shown here. Identical values can stand only once. Screen size: about 5,500 compounds; about 2,000 (36%) were called active. Another 18% or so got no clear call; they are omitted. No stated cut-off is given here; in the data, active means normalized growth mostly below about 0.91 (no sharp cut-off); inconclusive means no clear call, values can overlap the other calls; inactive means mostly above about 0.92. This is one part of the list.
Test: chemical genetic growth profiling, strain panel (AID 1159580);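 further: tested at 20 µM; growth read once vehicle control cultures reached saturation at 30 °C; 1 = growth at the plate median or of vehicle wells; lower values mean less growth of the strain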
Conditions: S. cerevisiae deletion strains, growth OD

Measured: normalized growth

OC[C@H]1O[C@@H](Oc2ccc(O)cc2)[C@H](O)[C@@H](O)[C@@H]1O
inactive: locus YAL013W, strain DEP1, hits give low values 1.02 | locus YAL021C, strain ccr4, hits give low values 0.993 | locus YAL026C, strain drs2, hits give low values 1.02 | locus YAL030W, strain snc1, hits give low values 1.01 | locus YBL061C, strain skt5, hits give low values 1.02 | locus YBR009C, strain hhf1, hits give low values 1.02 | locus YBR021W, strain FUR4, hits give low values 0.988 | locus YBR023C, strain chs3, hits give low values 1.01 | locus YBR171W, strain sec66, hits give low values 1.01 | locus YBR229C, strain ROT2, hits give low values 1.02 | locus YBR231C, strain swc5, hits give low values 1 | locus YBR279W, strain paf1, hits give low values 1.01 | locus YCL011C, strain gbp2, hits give low values 1.01 | locus YCL016C, strain dcc1, hits give low values 0.992 | locus YCL029C, strain bik1, hits give low values 1.04 | locus YCL069W, strain vba3, hits give low values 1.01 | locus YCR088W, strain abp1, hits give low values 1.02 | locus YDL005C, strain med2, hits give low values 1.01 | locus YDL035C, strain GPR1, hits give low values 1 | locus YDL040C, strain nat1, hits give low values 1 | locus YDL074C, strain BRE1, hits give low values 1.03 | locus YDL101C, strain DUN1, hits give low values 1.02 | locus YDL134C, strain PPH21, hits give low values 1.02 | locus YDL185W, strain tfp1, hits give low values 1.02 | locus YDL192W, strain arf1, hits give low values 1.03 | locus YDR001C, strain nth1, hits give low values 1 | locus YDR069C, strain doa4, hits give low values 1.01 | locus YDR101C, strain arx1, hits give low values 1.01 | locus YDR137W, strain rgp1, hits give low values 1.02 | locus YDR159W, strain sac3, hits give low values 1.05 | locus YDR162C, strain NBP2, hits give low values 1.03 | locus YDR195W, strain ref2 1 | locus YDR297W, strain sur2, hits give low values 1 | locus YDR318W, strain mcm21, hits give low values 1.02 | locus YDR334W, strain swr1, hits give low values 1 | locus YDR335W, strain msn5, hits give low values 1.02 | locus YDR388W, hits give low values 1.01 | locus YDR392W, strain spt3, hits give low values 1.02 | locus YDR502C, strain sam2, hits give low values 1.01 | locus YEL003W, strain gim4, hits give low values 1.01 | locus YEL037C, strain rad23, hits give low values 0.999 | locus YEL061C, strain CIN8 (second series), hits give low values 1.01 | locus YEL061C, strain CIN8, hits give low values 1.01 | locus YER015W, strain faa2, hits give low values 1.01 | locus YER016W, strain bim1, hits give low values 1.01 | locus YER110C, hits give low values 1.03 | locus YER111C, strain swi4, hits give low values 1.01 | locus YER155C, strain BEM2 (second series), hits give low values 1.03 | locus YER155C, strain BEM2, hits give low values 0.999 | locus YER167W, strain BCK2, hits give low values 1.01 | locus YFR010W, strain ubp6, hits give low values 1.01 | locus YGL078C, strain dbp3, hits give low values 1.03 | locus YGL086W, strain mad1, hits give low values 1.01 | locus YGL167C, strain pmr1, hits give low values 1.02 | locus YGL173C, strain kem1, hits give low values 1.02 | locus YGL227W, strain vid30, hits give low values 1.01 | locus YGL240W, strain doc1, hits give low values 1.02 | locus YGL248W, strain PDE1, hits give low values 1.01 | locus YGL253W, strain hxk2, hits give low values 1.03 | locus YGR078C, strain PAC10, hits give low values 1.03 | locus YGR135W, strain pre9, hits give low values 1.03 | locus YGR252W, strain gcn5, hits give low values 1.02 | locus YHR013C, strain ard1, hits give low values 1.02 | locus YHR027C, strain rpn1, hits give low values 1.01 | locus YHR030C, strain SLT2, hits give low values 1 and 0.962 | locus YHR079C, strain IRE1 (second series), hits give low values 1.02 | locus YHR079C, strain IRE1, hits give low values 0.973 | locus YHR094C, strain hxt1, hits give low values 1.02 | locus YHR129C, strain ARP1, hits give low values 1.01 | locus YHR142W, strain chs7, hits give low values 1.01 | locus YHR200W, strain rpn10, hits give low values 1.02 | locus YIL066C, strain RNR3, hits give low values 1.01 | locus YIL073C, strain SPO22, hits give low values 1.08 | locus YIL125W, strain kgd1, hits give low values 1.02 | locus YIR030C, strain dcg1, hits give low values 1.01 | locus YJL092W, strain hpr5, hits give low values 1.01 | locus YJL095W, strain BCK1 (second series), hits give low values 1 | locus YJL095W, strain BCK1, hits give low values 1.04 and 0.973 | locus YJL115W, strain asf1, hits give low values 1 | locus YJL129C, strain trk1, hits give low values 1.03 | locus YJL134W, strain LCB3, hits give low values 1 | locus YJL154C, strain vps35, hits give low values 1.01 | locus YJL164C, strain tpk1, hits give low values 1.01 | locus YJL166W, strain qcr8, hits give low values 1.02 | locus YJL168C, strain set2, hits give low values 1.02 | locus YJL187C, strain SWE1 (second series), hits give low values 1.03 | locus YJL187C, strain SWE1, hits give low values 1.02 | locus YJR066W, strain TOR1, hits give low values 0.959 | locus YKL009W, strain mrt4, hits give low values 1.02 | locus YKL068W, hits give low values 1.01 | locus YKL085W, strain MDH1 (second series), hits give low values 1.01 | locus YKL085W, strain MDH1, hits give low values 1.01 | locus YKL160W, strain elf1, hits give low values 1 | locus YKR001C, strain vps1, hits give low values 1.03 | locus YKR026C, strain gcn3, hits give low values 1.01 | locus YKR091W, strain srl3, hits give low values 1 | locus YLL001W, strain dnm1, hits give low values 1.01 | locus YLL026W, hits give low values 1.01 | locus YLL041C, strain sdh2, hits give low values 1.03 | locus YLR027C, strain aat2, hits give low values 1.01 | locus YLR039C, strain RIC1, hits give low values 1.06 | locus YLR058C, strain SHM2, hits give low values 1.04 | locus YLR102C, strain apc9, hits give low values 1.02 | locus YLR113W, strain HOG1, hits give low values 0.944 | locus YLR221C, strain rsa3, hits give low values 1.01 | locus YLR258W, strain gsy2, hits give low values 1.01 | locus YLR262C, strain YPT6 (second series), hits give low values 1.03 | locus YLR268W, strain sec22, hits give low values 1.03 | locus YLR320W, strain mms22, hits give low values 1.03 | locus YLR330W, strain CHS5, hits give low values 1.01 | locus YLR342W, strain FKS1, hits give low values 1.01 | locus YLR357W, strain rsc2, hits give low values 1.03 | locus YLR370C, strain arc18, hits give low values 1.01 | locus YLR371W, strain rom2, hits give low values 1.01 | locus YLR384C, strain iki3, hits give low values 1.03 | locus YLR418C, strain cdc73, hits give low values 1.06 | locus YML016C, strain PPZ1, hits give low values 1 | locus YML032C, strain rad52, hits give low values 1.03 | locus YML120C, strain ndi1, hits give low values 1.01 | locus YML124C, strain tub3, hits give low values 1.02 | locus YMR058W, strain fet3, hits give low values 1.01 | locus YMR078C, strain ctf18, hits give low values 1.04 | locus YMR125W, strain sto1, hits give low values 1.03 | locus YMR129W, hits give low values 1.01 | locus YMR205C, strain PFK2, hits give low values 1 | locus YMR223W, strain ubp8, hits give low values 1.02 | locus YMR231W, strain pep5, hits give low values 1.01 | locus YMR307W, strain GAS1, hits give low values 0.945 | locus YNL067W, strain RPL9B, hits give low values 1.02 | locus YNL071W, strain lat1, hits give low values 1.01 | locus YNL183C, strain NPR1, hits give low values 0.963 | locus YNL209W, strain ssb2, hits give low values 1.02 | locus YNL233W, strain BNI4, hits give low values 1.02 | locus YNL248C, strain rpa49, hits give low values 1.03 | locus YNL250W, strain rad50, hits give low values 1.05 | locus YNL271C, strain bni1, hits give low values 1.02 | locus YNL298W, strain CLA4, hits give low values 1.02 | locus YNL307C, strain MCK1, hits give low values 1.02 | locus YNL322C, strain KRE1 (second series), hits give low values 1 | locus YNR049C, strain mso1, hits give low values 1.02 | locus YNR052C, strain pop2, hits give low values 1.03 | locus YOL006C, strain TOP1, hits give low values 1.06 | locus YOL012C, strain htz1 0.901 | locus YOL147C, strain pex11, hits give low values 1.01 | locus YOR001W, strain rrp6, hits give low values 1.01 | locus YOR061W, strain CKA2, hits give low values 1.02 | locus YOR069W, strain VPS5, hits give low values 1.01 | locus YOR070C, strain gyp1, hits give low values 1.01 | locus YOR080W, strain dia2, hits give low values 1 | locus YOR083W, strain WHI5, hits give low values 0.992 | locus YOR106W, strain vam3, hits give low values 0.992 | locus YOR136W, strain idh2, hits give low values 1.03 | locus YOR144C, strain elg1, hits give low values 1.02 | locus YOR184W, strain ser1, hits give low values 1.05 | locus YOR231W, strain MKK1, hits give low values 0.958 | locus YOR265W, strain rbl2, hits give low values 0.991 | locus YOR270C, strain vph1, hits give low values 1.05 | locus YOR290C, strain snf2, hits give low values 0.993 | locus YOR316C, strain cot1, hits give low values 1.02 | locus YPL051W, strain arl3, hits give low values 0.989 | locus YPL055C, strain LGE1, hits give low values 1.04 | locus YPL078C, strain atp4, hits give low values 1.01 | locus YPL106C, strain sse1, hits give low values 0.995 | locus YPL240C, strain hsp82, hits give low values 1.01 | locus YPL241C, strain CIN2, hits give low values 1.01 | locus YPL256C, strain CLN2, hits give low values 0.977 | locus YPR119W, strain clb2, hits give low values 1.03 | locus YPR141C, strain kar3, hits give low values 1.02 | locus YPR163C, strain tif3, hits give low values 1.03 | locus YPR167C, strain met16, hits give low values 1.03 | strain wtn01, hits give low values 1.02
